Only some compounds are listed: those with a hit (about 1.5% of all), similar ones and a draw of the others.
RAD52 inh – inhibitors of human RAD52 DNA annealing | 360,000 compounds, 0.46% hits | inhibition, % at 18.7 µM | recombinant RAD52 DNA annealing, FRET fluorescence | P43351;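 active = every replicate showing at least 50% inhibition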
AF4-AF9 inh – blocks AF4 peptide binding to human AF9; 350,000 compounds, 0.47% hits; P42568; AID 651704; inhibition, % at 10 µM; AlphaScreen, biotin-AF4 peptide binding to FLAG-AF9;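 active = every replicate reaching a set inhibition limit, whatever the replicate mean, cut at about 25% in these data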;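 note: 0% = plate neutral control median and 100% = total signal loss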
Target sequence (P42568 whole entry, looked up): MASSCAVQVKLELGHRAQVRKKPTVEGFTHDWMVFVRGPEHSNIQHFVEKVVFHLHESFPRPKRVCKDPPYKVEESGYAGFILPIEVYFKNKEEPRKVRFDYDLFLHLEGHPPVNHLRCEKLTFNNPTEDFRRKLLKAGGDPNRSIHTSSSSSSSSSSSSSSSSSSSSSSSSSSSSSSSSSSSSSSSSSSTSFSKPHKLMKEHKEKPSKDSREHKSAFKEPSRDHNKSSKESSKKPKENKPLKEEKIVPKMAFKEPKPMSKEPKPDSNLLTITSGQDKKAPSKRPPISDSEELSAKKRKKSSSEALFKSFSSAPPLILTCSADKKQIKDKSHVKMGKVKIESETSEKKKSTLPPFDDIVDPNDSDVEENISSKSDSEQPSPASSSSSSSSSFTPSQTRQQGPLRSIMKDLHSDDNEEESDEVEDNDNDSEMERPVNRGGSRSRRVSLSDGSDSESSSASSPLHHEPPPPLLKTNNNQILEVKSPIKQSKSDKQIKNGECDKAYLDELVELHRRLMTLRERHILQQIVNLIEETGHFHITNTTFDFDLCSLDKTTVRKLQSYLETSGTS
miR122 inh – blocks miR-122 activity in Huh7 sensor cells. 340,000 compounds, 0.3% hits. Huh7 miR-122 Renilla luciferase sensor, 48 h; neutral wells = 0, positive control = 100. activation (reporter increase), % at 12.5 µM;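 active = mean replicate activation score at least 90 and every replicate individually at or above 90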;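 note: higher luciferase means less miR-122 activity so hits act as miR-122 inhibitors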
CASP6 VEID inh – caspase-6 (human) enzyme inhibition; P55212; purified caspase-6, Z-VEID-R110 cleavage fluorescence; inhibition, % at 12.5 µM; 350,000 compounds, 0.53% hits; AID 686996;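 active = mean inhibition across replicates at least about 35%, with every replicate also reaching that limit, limit read from the data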;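 note: 0% = median of neutral control wells and 100% = no fluorescence left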
NSD2 HMT inh – NSD2 (human) methyltransferase inhibition. NSD2 peptide methylation, AlphaScreen, 120 min. inhibition, % at 12.5 µM. 310,000 compounds, 0.54% hits. AID 743445; in the data active = inhibition above about 50%
* hit, by the source's call; . = not tested or not shown; ! = repeats disagree; [ ] = remark or other dose.

SMILES	RAD52 inh	AF4-AF9 inh	miR122 inh	CASP6 VEID inh	NSD2 HMT inh
COc1ccc2nc(C)cc(N/N=C/c3cccc(OC)c3O)c2c1	49.2	25.5*	-15.1	-1.0	3.7
C[C@@H]1CN([C@@H](C)CO)S(=O)(=O)c2ccc(C#Cc3ccncc3)cc2O[C@H]1CN(C)C(=O)C1CCOCC1	-2.0	-1.3	-20.3[16.7 µM]	-0.3	.
CCC(=O)N1CC2(CN(Cc3ccccc3Cl)C2)c2c([nH]c3cc(OC)ccc23)[C@@H]1CO	13.6	28.5*	.	4.0	.
Cc1cc(=O)[nH]c(SCC(=O)Nc2ccc(S(N)(=O)=O)cc2)n1	-20.0	-5.2	1.6	52.3*	-1.1
CN(C)CCNc1ccc(-c2nn(C)c(=O)c3ccccc23)cc1[N+](=O)[O-]	-15.6	3.8	.	0.1	22.1
C/C=C/c1ccc([C@@H]2[C@H](CO)N(Cc3cccc(F)c3)C23CN(C(=O)CC)C3)cc1	-10.0	3.8	.	4.2	.
COCC(=O)Nc1ccc2c(c1)C(=O)N(C)[C@@H]1CC[C@@H](CC(=O)NCc3ccccc3F)O[C@@H]1CO2	3.9	-10.6	0.0[16.7 µM]	1.5	.
C[C@H](CO)N1C[C@H](C)[C@@H](CN(C)Cc2ccc(F)cc2)Oc2ncc(-c3ccncc3)cc2C1=O	-7.2	-1.4	20.1[16.7 µM]	-3.2	.
O=C(CSc1nc2ccccc2c(=O)[nH]1)c1ccc(O)c(O)c1	-10.8	4.3	2.2	70.4*	.
COc1ccc2c3c(n(C)c2c1)[C@@H](CO)N(CC1CC1)CC31CCN(C(=O)CN(C)C)CC1	72.6*	22.3	.	-45.3	.
CCOC(=O)C1=C(C)N=c2s/c(=C\c3ccc(OCC(=O)O)cc3)c(=O)n2C1c1ccccc1OC (configuration not stated)	-98.8	8.4	6.7	7.0	1.6
CC1=C(C#N)c2nc(N)c(C#N)c(C)c2/C1=C\c1ccc(OCC(=O)O)c(Cl)c1	-82.8	2.1	.	16.5	56.6*
O=C(NC1CCN(Cc2ccccc2)CC1)c1ccc(Cn2c(=S)[nH]c3ccc(N4CCOCC4)cc3c2=O)cc1	-18.5	-2.3	-12.0	-4.9	-4.8
O=[N+]([O-])c1ccc(NCCN2CCOCC2)c([N+](=O)[O-])c1	-8.4	1.6	.	41.8*	-0.1
CCOc1ccc(Cl)cc1S(=O)(=O)NC1CCCC1	-6.0	-1.0	114.1*	-0.6	-4.4
COc1ccc(CSc2nc(C)cc(C)c2C#N)cc1	-9.7	25.2*	-1.0	0.2	-1.0
C/C(=N/NC(N)=S)c1cc2ccc(O)cc2oc1=O	-142.8	-46.5	-2.8	42.2*	18.2
C/C=C/c1ccc(C2[C@H]3CNC[C@@H]2N3Cc2cc(-c3ccccc3)on2)cc1 (some centres not stated)	52.0*!	8.7	.	3.4	.
C[C@H]1CN([C@@H](C)CO)C(=O)c2cc(-c3cccc(F)c3)cnc2O[C@H]1CN(C)C(=O)Nc1cc(F)ccc1F	-5.9	0.6	-3.5[16.7 µM]	0.6	.
COc1ccc2c3c([nH]c2c1)[C@@H](CO)N(Cc1cc(F)ccc1F)CC31CCN(C(C)=O)CC1	.	1.5	.	.	.
Clc1cccc(CN2CCC3CC2c2cc(N4CCCCC4)ccc23)c1 (configuration not stated)	-30.7	25.9*	-5.7	-1.2	.
COc1ccc(CN(C)C[C@@H]2OCCCC[C@@H](C)Oc3ccc(NC(=O)Nc4ccc5c(c4)OCO5)cc3C(=O)N([C@H](C)CO)C[C@H]2C)cc1	54.5*	20.3	7.4[16.7 µM]	1.3	.
COc1ccc2c3c(n(C)c2c1)[C@H](CO)N(Cc1cccnc1)CC31CN(C(=O)NC(C)C)C1	-41.1	1.7	.	3.9	.
Cc1csc(=O)n1CC(=O)OCC(=O)NCc1ccc(F)cc1	-10.8	-0.8	-2.5	59.4*	-1.0
O=C(Cn1nc(CNc2ccc(Cl)cc2)[n+]2c1CCCCC2)c1ccc(Br)cc1	.	.	-7.5	.	4.5
SMILES	RAD52 inh	AF4-AF9 inh	miR122 inh	CASP6 VEID inh	NSD2 HMT inh
COc1ccccc1CNC(=O)C[C@@H]1C=C[C@@H](NC(=O)CN(C)C)[C@@H](CO)O1	7.7	2.3	.	2.0	.
CC(C)(C)NS(=O)(=O)c1ccc(CCC(=O)Nc2ccc3c(c2)OCCO3)cc1	.	.	1.8	.	-0.8
COc1cc(OC)nc(Nc2nc(C(N)COCc3ccccc3)cs2)n1 (configuration not stated)	-29.3	2.6	-1.2	-1.4	5.2
COc1ccc(NC(=O)N(C)C[C@H]2OCCCC[C@H](C)Oc3ccc(NC(=O)Nc4ccc(F)cc4)cc3C(=O)N([C@H](C)CO)C[C@@H]2C)cc1	8.0	-1.5	-4.9[16.7 µM]	0.6	.
C#CCOCCOCCOCCNc1nc(N2CCOCC2)nc(N2CCN(C(=O)[C@H](CCCCN)n3cc(CN)nn3)CC2)n1	9.2	32.1*	-19.9	-238.3	.
CS(=O)(=O)Nc1ccc2c(c1)[C@@H]1C[C@H](CC(=O)NCC(F)(F)F)O[C@@H](CO)[C@@H]1O2	12.8	-11.8	2.1[16.7 µM]	-0.5	.
Cc1nc(NC(=O)COC(=O)/C=C/c2ccco2)c(Cl)cc1Cl	-81.3	-1.6	.	49.5*	1.5
COc1cccc(C(=O)N2CCN(Cc3cc(Br)ccc3OC)CC2)c1	.	.	9.1	.	2.8
COc1cccc(/C=N/NC(=S)NCCc2ccccc2)c1	-7.7	-1.5	2.6	35.1*	-1.2
O=C(O)C(C(=O)O)=C1C2CC3CC(C2)CC1C3	5.9	-2.2	-6.3	1.6	1.5
Cc1ccc(-c2nnc(Nc3ccc4c(c3)OCO4)c3ccccc23)cc1S(N)(=O)=O	-1.4	5.3	179.9*	2.2	3.2
COc1ccc(S(=O)(=O)Nc2ccc3c(c2)C(=O)N([C@H](C)CO)C[C@H](C)[C@H](CN(C)C)O3)cc1	-8.5	-1.4	-4.4[16.7 µM]	-3.4	.
O=C(COC(=O)c1ccc([N+](=O)[O-])o1)Nc1ccc2c(c1)OC(F)(F)O2	-16.3	0.3	-2.6	56.3*	4.8
CC(=NNC(=S)Nc1ccc(C)cc1)c1ccccn1	-31.5	5.3	2.8	40.3*	20.9
OC(c1ccc(Cl)c(Cl)c1)c1ncc(-c2ccccc2F)[nH]1 (configuration not stated)	-7.9	0.8	103.7*	3.1	1.4
Cc1noc(C)c1NC(=O)N(C)C[C@H]1OCCCC[C@H](C)Oc2ccc(NC(=O)C3CCCCC3)cc2C(=O)N([C@H](C)CO)C[C@@H]1C	9.4	-2.6	4.0[16.7 µM]	-0.9	.
CSc1ccccc1NC(=O)CN(C)C(=O)/C=C/c1ccccc1	-1.0	1.1	2.9	36.1*	11.3
CC=Cc1ccc2n(c1=O)C[C@@H]1[C@@H](CO)[C@H](C(=O)NCCN3CCCCC3)N(C(C)=O)[C@H]21 (mixture of isomers)	9.7	-24.1	.	0.6	.
N/C(=N\C(=S)Nc1ccccc1)c1ccccc1	-5.2	43.3*	-4.3	2.8	3.3
Cc1ccc(-c2csc(=Nc3cccnc3)n2CCCn2ccnc2)cc1C	-16.6	36.6*	.	-3.3	16.5
COCC(=O)N(C)C[C@@H]1Oc2cc(-c3ccc(C#N)cc3)ccc2S(=O)(=O)N([C@@H](C)CO)C[C@@H]1C	3.0	-1.2	-15.1[16.7 µM]	1.5	.
C[C@H]1CN([C@@H](C)CO)C(=O)c2ccccc2-c2ccccc2CO[C@H]1CN(C)Cc1ccc(C(F)(F)F)cc1	-1.3	2.7	.	0.8	.
